Measurements reported in PMC4552634, “A New Set of Chemical Starting Points with Plasmodium falciparum Transmission-Blocking Potential for Antimalarial Drug Discovery” (PLoS ONE, 2015).
Read-outs that look alike come from different tables or passages of the source. Among all 13,000 compounds or so, about 3,200 (25%) showed an effect of 50% or more. This is one part of the list.

Test system: P. falciparum stage V gametocytes
Design: BacTiter-Glo ATP luminescence viability of purified stage V gametocytes in 384-well plates, per cent inhibition versus DMSO
Details: 48 h, 5 µM, inhibitor

SMILES | % Inhibition | % Inhibition (% Inhibition)
O=C(Nc1ccc(N2CCCCC2)c(Cl)c1)c1ccco1 [TCMDC-124392] | 30.55% | –
Cc1cc(C)c(NC(=O)N[C@H]2CCN(CCCCCNC(=O)/C=C/c3ccc(Cl)c(Cl)c3)C2)c(C)c1 [TCMDC-139513] | 86.25% | –
COc1ccc(NC(=O)Nc2cccc(-c3ccc(-c4nc5cccc(C)c5[nH]4)s3)c2)cc1 [TCMDC-133242] | 1.322% | –
Cc1sc(CNCCCNc2cc(=O)c3ccccc3[nH]2)c(C(F)(F)F)c1C [TCMDC-140906] | 5.874% | –
COc1ccc(CNC2CCN(C)CC2)cc1-c1ccc(S(=O)(=O)NCC2CCCO2)s1 (stereo not drawn) [TCMDC-132478] | 30.18% | –
Cc1cc(CN2CCCN(c3ccc4c(c3)CCN(Cc3ccc(-c5ncc[nH]5)cc3)CC4)CC2)n(C)n1 [TCMDC-136550] | 22.45% | –
Cc1cccc(OC2CCN(c3ncc(C(=O)NCCCN4CCCC4=O)cc3Cl)CC2)c1 [TCMDC-134057] | 81.53% | –
CC1CN(Cc2cccc(-c3ccc(-c4nc5ccccc5[nH]4)cc3)c2)CC(C)O1.O=C(O)C(F)(F)F (stereo not drawn) [TCMDC-133816] | -91.64% | –
Cc1[nH]c(C)c(-c2ccc(Oc3ccc(OC(F)(F)F)cc3)cc2)c(=O)c1Br [TCMDC-137325] | – | 14.7%
CC(CCCC(=O)Nc1ccc(CC(C)NCCc2cccc(Cl)c2)cc1)NCCc1cccc(Cl)c1 (stereo not drawn) [TCMDC-139798] | 110.2% | –
O=C(NC1CCN(c2ccnc3cc(Cl)ccc23)C1)c1ccc(C(F)(F)F)cc1 (stereo not shown) [TCMDC-133661] | 38.8% | –
CS(=O)(=O)Nc1ccc2c(C3CCN(CCC4CCN(C(=O)/C=C/c5ccc(Cl)c(Cl)c5)CC4)CC3)c[nH]c2c1 [TCMDC-139956] | 32.42% | –
O=C(Cc1cc(=O)oc2cc(O)ccc12)N1CCC(CN2CCC(c3c[nH]c4ccccc34)CC2)CC1 [TCMDC-139881] | 9.393% | –
CCCSc1nc2c(c(=O)n1Cc1ccco1)C1(CCCCC1)Cc1ccccc1-2 [TCMDC-123897] | -0.1623% | –
O=C(N[C@H]1CCN(Cc2ccc(OCCCN3CCCCC3)cc2)C1)c1ccc2ccccc2c1 [TCMDC-141775] | 63.18% | –
O=C(/C=C/c1ccc(Cl)c(Cl)c1)NC1CCN(Cc2cccc(O)c2)CC1 [TCMDC-141738] | -9.136% | –
O=C(Nc1ccc(-c2nc3ccccc3[nH]2)cc1)c1cccc([N+](=O)[O-])c1 [TCMDC-123637] | -11.52% | –
Cc1cc(OCCCN2CCC(NS(=O)(=O)c3cccc(Br)c3)CC2)c2ccccc2n1 [TCMDC-136279] | -49.51% | –
Cc1[nH]c(C)c(-c2ccc(Oc3ccc(OC(F)(F)F)cc3)cc2)c(=O)c1Br [TCMDC-138826] | – | 69.76%
COc1cc(C(=O)Nc2cccc(-c3nc4ccccc4[nH]3)c2)cc(OC)c1OC [TCMDC-125848] | -4.164% | –
COc1ccc2nc(C)cc(Nc3ccc(N4CCN(C)CC4)cc3)c2c1 [TCMDC-125813] | 1.536% | –
C=CCn1c(SCc2c(C)noc2C)nc2scc(-c3cccs3)c2c1=O [TCMDC-125027] | -8.905% | –
Fc1cccc(Nc2nc(NCc3ccc(OCc4ccccc4)cc3)nc(Nc3cccc(F)c3)n2)c1 [TCMDC-135137] | 60.27% | –

SMILES | % Inhibition | % Inhibition (% Inhibition)
Nc1ccc(-c2nc3ccc(Oc4ccc5nc(-c6ccc(N)cc6)[nH]c5c4)cc3[nH]2)cc1 [TCMDC-125791] | -25% | –
COc1ccc(CCNC(=O)c2cc3c(=O)n4cccc(C)c4nc3n(C)c2=N)cc1 [TCMDC-125129] | 30.65% | –
Nc1ncc(OC2CCCCC2)c(N)n1 [TCMDC-137916] | 86.08% | –
N=C1N=C(N)NC2(CCCCC2)N1OCC1CCCCC1 [TCMDC-131617] | -29.76% | –
CC(=O)Nc1ncc(C(=O)Nc2ccc(-c3cccc(-c4nc5ccc(C(F)(F)F)cc5[nH]4)c3)cc2)s1 [TCMDC-136919] | -27.65% | –
CN(Cc1cnc2nc(N)nc(N)c2n1)c1ccc(C(=O)NC(CCC(=O)O)C(=O)O)cc1 (stereo not shown) [TCMDC-125488] | – | 31.4%
CCOc1cc(NCCCNc2ncc([N+](=O)[O-])cc2C)nc2ccccc12 [TCMDC-139265] | -18.92% | –
CC(Cc1ccc(NS(=O)(=O)c2ccc(CC(C)NCCc3cccc(Cl)c3)cc2)cc1)NCCc1cccc(Cl)c1 (stereo not shown) [TCMDC-139797] | 48.75% | –
Cc1cc(NC(=O)Nc2ccc3nccc(N4CCN(C)CC4)c3c2)ccc1Br [TCMDC-139361] | 36.21% | –
Oc1ccc(CCNCCCCNCCc2ccc(Cl)cc2)cc1O [TCMDC-131265] | 107% | –
CC(=O)Nc1cccc(C(=O)Nc2ccc(-c3cccc(-c4nc5ccc(F)cc5[nH]4)c3)cc2)c1 [TCMDC-132135] | -4.902% | –
C[C@H](Cc1ccc(OCCCCCCOc2ccccc2)cc1)NC[C@@H](O)c1cc(Br)no1 [TCMDC-131567] | 65.38% | –
CN(Cc1ccc(NC(=O)CCC2CCN(C(=O)/C=C/c3ccc(Cl)c(Cl)c3)CC2)cc1)C1CCOCC1 [TCMDC-140515] | 8.343% | –
CCCCNC(=O)[C@@H](NC(=O)c1ccc(O)c(-c2ccc(Cl)c(Cl)c2)c1)C(C)C [TCMDC-140839] | 36.3% | –
Fc1ccc(N(c2nc(-c3cc(F)cc(C(F)(F)F)c3)cs2)C2CCNCC2)cc1 [TCMDC-136656] | 103.4% | –
CN(C)c1ccc(C=CC(=O)NC(=O)c2ccccc2O)cc1 [TCMDC-125391] | 21.33% | –
CCC(C)NCc1c(O)ccc2c(CNC(C)CC)c(O)ccc12 (stereo not shown) [TCMDC-137585] | -26.38% | –
COc1ccc2nccc([C@@H](O)CN3CCC(NCc4cc5cc(Cl)ccc5[nH]4)CC3)c2c1 [TCMDC-140697] | 66.18% | –
CN1CC[C@@H](Oc2cc(NC(=O)Nc3ccc(Cl)c(C(F)(F)F)c3)ccc2Cl)C1 [TCMDC-136149] | 23.18% | –
COc1cc(Nc2nccn3c(-c4ccsc4)cnc23)cc(OC)c1OC [TCMDC-134382] | 37.58% | –
CC1(C)N=C(N)N=C(N)N1OCCOc1cccc(C(F)(F)F)c1 [TCMDC-131615] | 4.099% | –
O=c1cc(NCCCN(Cc2ccccc2)Cc2ccccc2)[nH]c2ccccc12 [TCMDC-139368] | -49.11% | –
CCCN(CCC)CCCNc1ccc(C(=O)Nc2ccc(C)c(F)c2)cc1[N+](=O)[O-] [TCMDC-125685] | 15.23% | –
